Compound activity as filed in PubChem BioAssay.
A selection: hits, their analogues and other compounds. The true share with any hit is near 4.6%.
Epigenetic derep = regulators of epigenetic silencing causing reporter derepression in mouse cells. murine LDR cells, GFP reporter derepression, 30 h. Potency, µM (series often up to 53.9 µM), for inactives: at the highest dose GFP activation, usual class: activators. actives 0.2% (n = 280,000). AID 1865; active = well fitted activation curve with a large enough effect; note: potency is the fitted concentration of half-maximal effect; % of control where 0% means no effect; nearly all actives have a fitted effect of over 60% in size
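Readout is the number of GFP-expressing murine LDR cells, counted by cytometry following washing. Cells were treated with compound for 30 h at 37 C; the stably integrated CMV-GFP locus is normally silent.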
TRHR ag = TRH receptor (human) agonism. AID 493084. P34981. activation, % at 2 µM. TRHR cells, calcium flux fluo-8, FDSS agonist mode. actives 0.18% (n = 360,000); note: 0% is about no effect
Target sequence (P34981 whole entry, looked up): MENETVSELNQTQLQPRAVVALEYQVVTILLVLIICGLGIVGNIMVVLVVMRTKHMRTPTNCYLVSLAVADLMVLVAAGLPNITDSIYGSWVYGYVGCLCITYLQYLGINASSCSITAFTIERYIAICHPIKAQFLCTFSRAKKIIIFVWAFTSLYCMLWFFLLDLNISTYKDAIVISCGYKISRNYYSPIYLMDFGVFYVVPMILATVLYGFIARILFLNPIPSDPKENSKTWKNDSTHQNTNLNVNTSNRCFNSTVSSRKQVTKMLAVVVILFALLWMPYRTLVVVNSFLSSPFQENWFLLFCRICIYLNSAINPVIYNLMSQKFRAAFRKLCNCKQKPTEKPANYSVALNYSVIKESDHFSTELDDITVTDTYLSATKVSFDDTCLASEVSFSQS
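TRHR-expressing cells, plated overnight in medium with 10% serum, were loaded with fluo-8 calcium dye at room temperature. After a 10 s baseline, library compound was pin-added and calcium release was recorded kinetically (ex 480/em 530) as agonist response.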
TRHR PAM = allosterically enhances the human TRH receptor | TRHR cells, fluo-8 calcium fluorescence, EC20 TRH enhancement | enhancement, % at 2 µM | AID 493056 | actives 0.66% (n = 360,000); in the data active = enhancement above about 30%; note: 0% is about no effect
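TRHR-expressing cells loaded with fluo-8 calcium dye were read kinetically (ex 480/em 530) during compound addition, then stimulated with an EC20 of TRH (10 nM final). Enhancement of the Gq-mediated intracellular calcium response was scored.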
D1 ag = human D1 receptor agonism. P21728. HEK293 T-REx D1 cells, calcium flux, agonist mode. activation, % at 2 µM. actives 1% (n = 360,000); note: 0% is about no effect
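Inducible HEK293 T-REx D1 cells, force-coupled to calcium signalling, were plated at 4000 cells/well with tetracycline and held overnight at 30 C. After no-wash calcium dye loading, compound-evoked calcium rise over 180 s flagged agonists.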
D1 potentiator = potentiators of human D1 dopamine receptor; P21728; HEK293 TREx D1 cells, calcium flux, dopamine EC20 potentiation; potentiation, % at 10 µM; actives 0.036% (n = 360,000); AID 504651; in the data active = potentiation above about 30%; note: 0% is about no effect
D1 antagonist = blocks dopamine activation of the human D1 receptor. P21728. HEK293 TREx D1 cells, calcium flux, dopamine EC80; active compounds read low. activity change, negative = inhibition, % at 10 µM. actives 3.2% (n = 360,000). AID 504652; in the data active = activity change below about -30%; note: % is set by controls: 0 for no effect and ±100 for the full control effect
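Inducible Hek293 Trex D1 cells (tetracycline, overnight, 30 C). Calcium dye 30–90 min RT. Antagonist mode: EC80 dopamine added after 180 s compound read.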
The depositor's hits bear a star; nt = not tested or not shown; [ ] = dose if it differs, or a comment. Cut-off read from the data, not from the text of the source, unless noted: active = activation above about 30%; inactive = the rest.

SMILES | Epigenetic derep | TRHR ag | TRHR PAM | D1 ag | D1 potentiator | D1 antagonist
O=C(Nc1ccccc1C(=O)NCCCN1CCOCC1)c1ccc(F)cc1F | nt | 0.6 | -0.7 | 1.2 | 7.0 | -6.7
CCCS(=O)(=O)N1CC(=O)N(c2ccc(C)cc2)C(C)(C(=O)NC2CCCCCC2)C1 (centres undefined) | -0.4% | -1.0 | 1.7 | -2.1 | -0.1 | -0.9
CCOC(=O)Cn1c(=N)n(CCOc2ccc(Br)cc2)c2ccccc21 | -1.3% | 2.9 | 2.4 | 50.6* | -1.7 | -21.7
COc1cccc2cc(C(=O)NCc3ccccn3)c(=O)oc12 | 0.1% | -0.3 | -6.6 | 0.0 | -2.7 | -48.7*
Cc1ccccc1CNS(=O)(=O)c1ccccc1[N+](=O)[O-] | 0.3% | -0.5 | 32.1* | 1.3 | -3.9 | 6.1
COc1ccc(NC(=O)NC2COc3ccccc3C2)cc1Cl (centres undefined) | 1.9% | 0.1 | -1.0 | -0.2 | 0.1 | 1.7
CCOc1ccc(CN2CCC(C(=O)Nc3cccc(-c4ccn[nH]4)c3)CC2)cc1Cl | nt | 2.0 | 0.9 | 17.3 | -8.9 | -53.3*
Cc1ccc(CNC(=O)CSc2nc3ccsc3c(=O)n2-c2ccc(C(=O)O)cc2)cc1 | -1.3% | 0.0 | -2.6 | 0.7 | -4.0 | -15.8
COC(=O)c1cc(=O)n(CCc2ccc(OC)cc2)c(=Nc2ccc(F)c(Cl)c2)s1 | -1.0% | -0.5 | 3.0 | 7.3 | -7.9 | -59.7*
N=c1n(CCO)c2ccccc2n1CCOc1ccc(F)cc1 | -2.1% | 0.0 | 4.4 | -1.0 | 1.2 | -10.4
Cc1cc(C)c(-c2cc([C@H](C)O/N=C\[C@@H](C)[C@H](OCc3ccccc3)C(C)C)on2)c(C)c1 | 1.1%[10.1 µM] | nt | nt | nt | nt | nt
COc1cc(NC(=O)CSc2ccc3c(c2)OCCO3)cc(OC)c1OC | -0.3% | -0.6 | -3.7 | 15.3 | -2.3 | -35.9*
COc1ccc(CNC(=O)Cn2c(-c3ccccc3)cc(C(C)=O)c2C)cc1OC | 1.1% | -0.4 | -4.8 | 0.9 | -3.9 | -26.2
Cc1nn(C)c(Cl)c1NC(=O)OCc1ccc(F)cc1 | -1.1% | -1.0 | 8.0 | 27.3 | -9.5 | -60.7*
CCc1ccc(N2CCn3c2nc2c3c(=O)n(Cc3cccc(C)c3)c(=O)n2C)cc1 | 0.0% | -0.5 | 5.6 | 0.0 | 0.8 | 6.7
Cc1ccc(Cc2cnc(NC(=O)c3ccc4c(c3)CC(c3ccccc3)OC4=O)s2)cc1 (centres undefined) | 3.7% | -0.7 | 2.2 | 0.7 | -2.6 | -31.5*
O=C(O)CC1(CC(=O)Nc2ccc3ccccc3c2)CCCCC1 | -2.8% | -0.1 | 0.2 | 1.4 | -4.9 | 12.4
Cc1cccn2c(=O)c(C=Nc3ccc(Cl)cc3)c(NCCO)nc12 | 0.1% | -0.4 | 7.0 | 1.0 | -1.6 | 2.1
COc1cccc(-c2c(C(=O)N/N=C(\C)c3ccco3)nnn2-c2nonc2N)c1 | nt | 5.0 | 20.3 | 46.8* | 2.2 | 34.0
COCc1[nH][nH]c(=O)c1C=Nc1ccc(Cl)cc1 | -2.2% | 0.6 | 5.1 | -0.5 | -0.3 | -2.4
CN1N=C2c3ccccc3CCC2C1c1ccc(C(F)(F)F)cc1 (centres undefined) | -2.4% | -0.1 | 0.4 | 3.6 | 0.9 | -82.4*
N#Cc1ccc(NC(=O)COCc2cc(-c3ccco3)on2)cc1 | 0.0% | -1.2 | 10.9 | 2.0 | 2.1 | 0.9
CCOC(=O)C(CC)Sc1c(CC)cnc2c1c(=O)n(C)c(=O)n2C (centres undefined) | 0.7% | -0.3 | -2.0 | 0.6 | -0.3 | nt
C=CCn1c(N)c(C(=O)Nc2ccccc2)c2nc3ccccc3nc21 | 4.9% | 0.0 | 13.9 | 4.3 | -3.4 | -35.9*
CCS(=O)(=O)N1CCN(S(=O)(=O)c2ccc3ccccc3c2)CC1 | nt | 0.4 | 11.5 | 5.5 | 0.9 | -3.8
CC(Sc1nc(=O)cc(N)n1CCc1ccccc1)C(=O)Nc1ccccc1C#N (centres undefined) | -1.1% | -0.5 | 0.7 | -0.9 | -2.5 | 2.4
COC(=O)CC#N | nt | -0.8 | 2.0 | 7.5 | -4.3 | nt
Cc1ccc(Cl)cc1N1CCN(C(=O)c2ccc(NC3=NC4CS(=O)(=O)CC4S3)cc2)CC1 (centres undefined) | nt | 0.5 | -3.0 | 3.9 | -5.3 | -44.0*
O=C(CSc1oc(-c2ccco2)nc1S(=O)(=O)c1ccc(Br)cc1)c1ccccc1 | -1.0% | 0.6 | -1.0 | 2.3 | -0.3 | 1.4
